TbREL1 inh – TbREL1 inhibition, primary screen; P86926; TbREL1 RNA ligation, FRET fluorescence; inhibition, % at 9.66 µM; hit rate 0.49% among 89,000; AID 1117264;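 active = inhibition above the mean inhibition across all screened compounds plus 3 SD, cut at about 11% in these data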
Target sequence (P86926 whole entry, looked up): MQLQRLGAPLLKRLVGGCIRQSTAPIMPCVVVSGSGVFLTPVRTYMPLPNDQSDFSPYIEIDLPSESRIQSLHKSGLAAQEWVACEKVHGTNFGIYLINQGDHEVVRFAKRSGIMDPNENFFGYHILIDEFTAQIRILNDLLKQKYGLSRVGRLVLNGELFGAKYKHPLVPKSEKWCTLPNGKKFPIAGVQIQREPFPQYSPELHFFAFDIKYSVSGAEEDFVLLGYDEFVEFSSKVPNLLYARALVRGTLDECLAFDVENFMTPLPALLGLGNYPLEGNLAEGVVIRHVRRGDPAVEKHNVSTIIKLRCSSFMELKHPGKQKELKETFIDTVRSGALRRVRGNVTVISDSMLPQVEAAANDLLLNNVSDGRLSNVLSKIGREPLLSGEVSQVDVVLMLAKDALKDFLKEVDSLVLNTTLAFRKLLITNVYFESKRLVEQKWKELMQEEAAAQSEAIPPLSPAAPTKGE
TbREL1 confirm – TbREL1 inhibition, confirmation; shares compounds with TbREL1 inh; TbREL1 RNA ligation, FRET fluorescence; inhibition, % at 9.66 µM; hit rate 37% among 390; AID 1117282;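 active = mean inhibition across replicates above a set limit taken from the earlier primary screen, cut at about 11% in these data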
Each line names hits and unclear results; the compound was inactive in the other large screens (follow-up assays come after a bar, where shown). This is one part of a sample in which hits are shown more often than they occur.

Cc1c(NC(=O)CN2C(=O)c3ccc([N+](=O)[O-])cc3C2=O)c(=O)n(-c2ccccc2)n1C	none
COC(=O)C1=C(C)N(C)C(=NCC2CC2)NC1c1ccccc1C(F)(F)F (centres undefined)	none
COc1cccc(CNC(=O)CCCN2C(=O)COc3ccc(C)cc32)c1OC	none
COc1ccc(-n2c(SCC(=O)Nc3ccc(Oc4ccccc4)cc3)nnc2-c2cccnc2)cc1	none
O=C(Nc1ccccc1F)O[C@@H]1CC[C@@]23CCCN2C(=O)CCC[C@H]3C1	none
C#CCOCCOCCOCCNc1nc(N2CCN(C(=O)[C@H](CCCCN)n3cc([C@@H](N)C(C)CC)nn3)CC2)nc(N2CCN(C(=O)[C@H](CCCCN)n3cc([C@@H](N)C(C)CC)nn3)CC2)n1 (some centres undefined)	TbREL1 inh 16 | TbREL1 confirm 17
CCCCC#Cc1ccccc1COC[B-](F)(F)F	none
C#CCOCCOCCOCCNc1nc(N2CCN(C(=O)[C@H](CCCCN)n3cc([C@@H](N)[C@H](C)CC)nn3)CC2)nc(N2CCN(C(=O)[C@H](CCC(=O)O)n3cc([C@@H](N)CCCCN)nn3)CC2)n1	none
Cc1ccc(C)c(NC(=O)[C@@H]2CCCN2S(=O)(=O)c2cccc3cccnc23)c1	none
c1ccc(-c2ccc(C3=Nn4c(nnc4-c4ccccc4)SC3)cc2)cc1	none
CCC(=O)N1CCc2cc(Br)c(S(=O)(=O)N3CCCC(C(=O)NC(C)(C)C)C3)cc21 (centres undefined)	none
O=C(O)CCC(=O)Nc1cccc2cccnc12	TbREL1 inh 11 | TbREL1 confirm inactive
O=C(Nc1ccccc1)N1CCN(CCc2ccccc2)CC1	none
Cc1c(Cl)cccc1NC(=S)N(CCN(C)C)C(C)c1ccccn1 (centres undefined)	none
O=C(CN1CCCCC1)Nc1ccc(S(=O)(=O)N2CCCCCC2)cc1	none
COC(=O)C1=C(C)N(Cc2cccc(C(F)(F)F)c2)C(=NCc2ccccc2C(F)(F)F)NC1c1ccccc1C(F)(F)F (centres undefined)	TbREL1 inh 16 | TbREL1 confirm 24
Cc1ccc(C(=O)N/C(=C\c2ccc(-c3cccc([N+](=O)[O-])c3)o2)C(=O)NC(C)(C)C)cc1	none
COC(=O)C1=C(C)N(Cc2ccc(F)cc2)C(=S)NC1c1ccc(F)cc1 (centres undefined)	none
Cc1ccccc1NC(=S)N(CCN(C)C)C(C)c1ccccn1 (centres undefined)	TbREL1 inh 14 | TbREL1 confirm inactive
COc1ccc(NS(=O)(=O)c2ccc3c(c2)[C@H]2C=CC[C@H]2[C@@H](c2ccc(C(=O)O)cc2)N3)cc1	TbREL1 inh 15 | TbREL1 confirm 17
C#CCOCCOCCOCCNc1nc(N2CCN(C(=O)[C@H](CCCN=C(N)N)n3cc(C(N)[C@@H](C)CC)nn3)CC2)nc(N2CCN(C(=O)[C@H](CCC(=O)O)n3cc([C@@H](N)CCCCN)nn3)CC2)n1 (some centres undefined)	none
O=C(O)CCCc1nc2ccccc2s1	none
Cc1c(NC(=O)C2CCCN(S(=O)(=O)c3c(C(C)C)cc(C(C)C)cc3C(C)C)C2)c(=O)n(-c2ccccc2)n1C (centres undefined)	none
COC(=O)C1=C(C)N(Cc2ccccc2C(F)(F)F)C(=NCc2ccc(OC)cc2)NC1c1cccc(Cl)c1 (centres undefined)	TbREL1 inh 19 | TbREL1 confirm 18
COc1ccccc1N1CCN(S(=O)(=O)c2ccc3c(c2)CCC(=O)N3)CC1	none
COc1cccc(NC(=O)C2CCCN2C(=O)NCc2ccccc2)c1 (centres undefined)	none
Cc1ccc(/C=N\NC(=O)CN2CCN(S(=O)(=O)c3ccc(Br)cc3)CC2)s1	none
CCn1c(Cc2cccs2)nnc1SCC(=O)Nc1ccc(Cl)cc1C	none
COC(=O)C1=CC[C@@H](NC(=O)OC(C)(C)C)[C@H](O)[C@H]1O[Si](C)(C)C(C)(C)C	none
COC(=O)C1=C(C)N(C)C(=NCc2ccc(C(F)(F)F)cc2)NC1c1ccc(F)cc1 (centres undefined)	none
O=C(c1cc2ccccc2o1)N1CCN=C1SCc1cccc(F)c1	none
COc1ccc(C(=O)NCCS(=O)(=O)NCCc2ccccc2)cc1	none
Cc1cc(=O)c(C(=O)O)nn1-c1ccccc1[N+](=O)[O-]	none
O=C(COc1ccc2ccccc2c1)Nc1cccc2cccnc12	none
CC(C)(C)c1ccc(-c2nnc3n2N=C(c2ccc(-c4ccccc4)cc2)CS3)cc1	none
O=C(c1ccco1)N1CCN=C1SCc1cccc(F)c1	none
COC(=O)C1=C(C)N(Cc2cccc(C(F)(F)F)c2)C(=NCc2ccc(C(F)(F)F)cc2)NC1c1ccccc1C(F)(F)F (centres undefined)	TbREL1 inh 18 | TbREL1 confirm 22
CCCC1CCC2(CC1)CCC2OC(=O)Nc1c(OC)cccc1OC (centres undefined)	none
COC(=O)[C@]12C[C@H](CC(=O)NCc3ccccc3)C(=O)N(Cc3ccc4c(c3)OCO4)C1=C[C@H](C(C)C)O[C@@H]2C1CC1	none
Cc1c(C(=O)NCc2ccccc2C(F)(F)F)sc(=O)n1Cc1cccc(C(F)(F)F)c1	none
COc1ccc(/C=C/C(=O)NC2=NCCS2)c(OC)c1	none
CCN1C(=O)N[C@@H](c2cccc(C(F)(F)F)c2)C(C(=O)OC)=C1C	none
Nc1cc2c([N+](=O)[O-])cccc2o1	none
O=c1nc2s/c(=C\c3ccco3)c(=O)n2nc1Cc1ccc(F)cc1	none
Cc1ccc(S(=O)(=O)N2CCN(CC(=O)NC(C)c3ccccc3)CC2)cc1 (centres undefined)	none
O=C(CN1C(=O)c2ccccc2C1=O)Nc1cccc2cccnc12	none
COc1cc(C(=O)N2CCN(S(=O)(=O)c3cc(C)ccc3C)CC2)ccc1OCC(=O)N1CCOCC1	none
COc1cc(C(=O)N2CCN(c3cccc(C)c3C)CC2)ccc1OCC(=O)N1CCOCC1	TbREL1 inh 13 | TbREL1 confirm inactive
Cc1ccc(NC(=S)NNC(=O)c2cnccn2)cc1	none
O=C(Nc1ccc(Cl)c(Cl)c1)c1cccc2c1-c1ccccc1C2=O	none
COC(=O)C1=C(C)N(Cc2ccc(F)cc2)C(=S)NC1c1cccc(F)c1 (centres undefined)	none
COc1cccc(C(=O)NCCS(=O)(=O)NC(C)CCc2ccccc2)c1 (centres undefined)	TbREL1 inh 14 | TbREL1 confirm 11
COC(=O)C1=C(C)N(Cc2ccccc2)C(=O)N[C@H]1c1cccs1	none
COC(=O)C1=C(C)N(Cc2cccc(C(F)(F)F)c2)C(=NCc2ccc(OC)cc2)NC1c1ccccc1C(F)(F)F (centres undefined)	TbREL1 inh 12 | TbREL1 confirm 23
O=C(CSc1nnc(-c2ccncc2)n1-c1ccccc1)Nc1cccc2ccccc12	none
COc1ccc(Cn2ccc3ccc(-c4ccc5ccn(Cc6cccc(F)c6)c5c4)cc32)cc1	none
CCCC1CCC2(CC1)CCC2OC(=S)Nc1ccccc1Br (centres undefined)	none
O=C(CSc1nnc(-c2ccc(Cl)cc2)n1-c1ccccc1)Nc1ccc(Oc2ccccc2)cc1	none
COc1cccc(C(=O)NCCS(=O)(=O)NCc2ccc(Cl)cc2)c1	none
COc1ccc(CCNC(=O)c2cnn(-c3ccccc3)c2N)cc1OC	none
CCc1ccccc1N=Nc1c(N)[nH]n(-c2ccccc2)c1=O	none
Cc1nn(-c2ccccc2)c2sc(C(=O)N3CCN(Cc4ccccc4)CC3)cc12	none
O=C(CSc1nc2ccccc2n1Cc1ccccc1)NN=Cc1c[nH]c2ccccc12	none
O=C(c1ccc(-c2ccccc2)cc1)N1CCC(C(=O)N2CCCC2)CC1	none
O=C(CSc1nnc(-c2ccccc2)n1Cc1ccco1)Nc1ccc(Oc2ccccc2)cc1	none
COC(=O)[C@]12C[C@H](CC(=O)N3CCSCC3)C(=O)N(Cc3ccc(Cl)cc3Cl)C1=C[C@H](C1CCCC1)O[C@@H]2C	none
O=C(CN1C(=O)c2ccc([N+](=O)[O-])cc2C1=O)NCc1ccco1	TbREL1 inh 12 | TbREL1 confirm inactive

Screens as filed in PubChem.
